28 compounds from PubChem BioAssay (NCATS) can be followed below.

Assay [1] in a line: qHTS profiling of the MIPE4 collection as inhibitors of Plasmodium falciparum (3D7) proliferation (AID 743344).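 Further: scaled between DMSO vehicle wells and 0.29 µM artemisinin as full inhibition.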 Conditions: P. falciparum 3D7 in erythrocytes, SYBR Green DNA fluorescence, 72 h; at 28.5 µM unless noted. The method, boiled down: (§1)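 Parasite DNA was quantified by SYBR Green I fluorescence (ex 485, em 535 nm) after overnight lysis in saponin/Triton buffer at room temperature. Cultures at 0.3% parasitemia and 2.5% hematocrit were first exposed to compound for 72 h at 37 C; signals were normalised to artemisinin (0.29 uM) and vehicle wells.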
(In general: In qHTS, concentration-response curves come from the screen itself.)

A short description of assay [2]: qHTS profiling of the MIPE4 collection as inhibitors of Plasmodium falciparum (DD2) proliferation (AID 743345). Conditions: P. falciparum Dd2 in erythrocytes, SYBR Green DNA, 72 h; at 28.5 µM unless noted. The gist of the method: as §1
Assay [3] in a line: qHTS profiling of the MIPE4 collection as inhibitors of Plasmodium falciparum (DD2) proliferation (Rep 2) (AID 743346). Conditions: P. falciparum Dd2 in erythrocytes, SYBR Green DNA, 72 h; at 28.5 µM unless noted. The method, boiled down:
as §1

Assay [4] can be described thus: qHTS profiling of the MIPE4 collection as inhibitors of Plasmodium falciparum (HB3) proliferation (AID 743347).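 Further: plate controls were DMSO vehicle wells for no effect and artemisinin wells for full effect.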 Conditions: P. falciparum HB3 in erythrocytes, SYBR Green DNA, 72 h; at 28.5 µM unless noted. The gist of the method:
as §1

For the compound `Nc1cccc2c1C(=O)N(C1CCC(=O)NC1=O)C2=O` (configuration not stated), the parasite growth, % of DMSO control in assay [1] amounted to 97.4%. For the same compound, in assay [2], the parasite growth remaining, % of DMSO control (lower = more inhibition) turned out to be 95.1%. The parasite growth, % of control (lower = inhibition) in assay [3] worked out at 113%. In assay [4], this compound yielded a growth, % of control of 49.9%.
Consider `C[C@@H](Cc1cc2c(c(C(N)=O)c1)N(CCCO)CC2)NCCOc1ccccc1OCC(F)(F)F`, for which the parasite growth, % of DMSO control in assay [1] was 48.1%. For the same compound, in assay [2], the parasite growth remaining, % of DMSO control (lower = more inhibition) amounted to 84%. Moreover, in assay [3], the parasite growth, % of control (lower = inhibition) worked out at 58.3%. In assay [4], this compound had a growth, % of control of 85.9%.
`NC(=NCCCCCCN=C(N)N=C(N)Nc1ccc(Cl)cc1)N=C(N)Nc1ccc(Cl)cc1` had a parasite growth, % of DMSO control in assay [1] of 12.4%. Moreover, the parasite growth remaining, % of DMSO control (lower = more inhibition) in assay [2] amounted to 6.46%. In addition, in assay [3], the parasite growth, % of control (lower = inhibition) was 22%. In addition, the growth, % of control in assay [4] was found to be 6.76%.
As to `C[C@H](NC(=O)Cc1cc(F)cc(F)c1)C(=O)N[C@H](C(=O)OC(C)(C)C)c1ccccc1`, the parasite growth, % of DMSO control in assay [1] is 74.2%. The parasite growth remaining, % of DMSO control (lower = more inhibition) in assay [2] was found to be 95.2%. Also, the parasite growth, % of control (lower = inhibition) in assay [3] amounted to 79.9%. For the same compound, the growth, % of control in assay [4] was 99.7%.
With `CON=C(C(=O)N[C@@H]1C(=O)N2C(C(=O)O)=C(CSC(=O)c3ccco3)CS[C@H]12)c1csc(N)n1`, the parasite growth, % of DMSO control in assay [1] was determined as 88.2%. Besides, in assay [2], the parasite growth remaining, % of DMSO control (lower = more inhibition) stood at 101%. The parasite growth, % of control (lower = inhibition) in assay [3] worked out at 71%. In assay [4], the growth, % of control amounted to 53.4%.
Compound `CCOC(=O)C=C[C@H](C[C@@H]1CCNC1=O)NC(=O)[C@@H](CC(=O)[C@@H](NC(=O)c1cc(C)on1)C(C)C)Cc1ccc(F)cc1` returned a parasite growth, % of DMSO control in assay [1] of 22%. The parasite growth remaining, % of DMSO control (lower = more inhibition) in assay [2] stood at 98.4%. In addition, the parasite growth, % of control (lower = inhibition) in assay [3] was found to be 41.1%. This compound registered a growth, % of control in assay [4] of 37.6%.
In the case of `NC(=O)Nc1sc(-c2ccc(F)cc2)cc1C(N)=O`, in assay [1], the parasite growth, % of DMSO control was 6.58%. The parasite growth remaining, % of DMSO control (lower = more inhibition) in assay [2] was determined as 8.68%. The parasite growth, % of control (lower = inhibition) in assay [3] was 9.96%. Besides, the growth, % of control in assay [4] was found to be 3.76%.
In assay [1], `Cc1cnc(Nc2ccc(CN3CCOCC3)cc2)nc1Nc1cccc(S(=O)(=O)NC(C)(C)C)c1` gave a parasite growth, % of DMSO control of 4.59%. For the same compound, the parasite growth remaining, % of DMSO control (lower = more inhibition) in assay [2] is 8.36%. Also, the parasite growth, % of control (lower = inhibition) in assay [3] was 16.8%. The compound further yielded a growth, % of control in assay [4] of 4.53%.
For `c1ccc(CNc2nc(NCc3ccccc3)c3ccccc3n2)cc1` the same measures were 5.75%, 7.99%, 10.1% and 8.52%.
In assay [1], `OCC(O)C(O)C(O)CO` (configuration not stated) gave a parasite growth, % of DMSO control of 88.8%. In addition, in assay [2], the parasite growth remaining, % of DMSO control (lower = more inhibition) was 105%. Also, the parasite growth, % of control (lower = inhibition) in assay [3] was found to be 114%. In assay [4], the growth, % of control is 95.9%.
In assay [1], `COc1cc(C(=O)NC2CCN(C)CC2)ccc1Nc1ncc2c(n1)N(C1CCCC1)CCC(=O)N2C(C)C` displayed a parasite growth, % of DMSO control of 5.76%. In assay [2], the parasite growth remaining, % of DMSO control (lower = more inhibition) came to 7.51%. Also, the parasite growth, % of control (lower = inhibition) in assay [3] is 15.5%. Further, the growth, % of control in assay [4] amounted to 6.9%.
Compound `NC(=O)c1ncn([C@@H]2O[C@H](CO)[C@@H](O)[C@@H]2O)c1O` came in with a parasite growth, % of DMSO control in assay [1] of 109%. In assay [2], the parasite growth remaining, % of DMSO control (lower = more inhibition) was 33.1%. In addition, in assay [3], the parasite growth, % of control (lower = inhibition) is 102%. Moreover, the growth, % of control in assay [4] was determined as 71.4%.
With `CCc1nc(-c2cccc(C)c2)c(-c2ccnc(NC(=O)c3ccccc3)c2)s1`, in assay [1], the parasite growth, % of DMSO control was 21.9%. For the same compound, in assay [2], the parasite growth remaining, % of DMSO control (lower = more inhibition) is 47.6%. In assay [3], the parasite growth, % of control (lower = inhibition) was 49.3%. In assay [4], this compound had a growth, % of control of 29.7%.
For `CCOC(=O)N1CCN([N+]([O-])=NOc2ccc([N+](=O)[O-])cc2[N+](=O)[O-])CC1`, the parasite growth, % of DMSO control in assay [1] came to 67.7%. The parasite growth remaining, % of DMSO control (lower = more inhibition) in assay [2] was 83%. In addition, the parasite growth, % of control (lower = inhibition) in assay [3] amounted to 70.7%. In assay [4], this compound gave a growth, % of control of 60.8%.
Compound `Cc1coc2c1C(=O)C(=O)c1c-2ccc2c(C)cccc12` had a parasite growth, % of DMSO control in assay [1] of 8.32%. For the same compound, the parasite growth remaining, % of DMSO control (lower = more inhibition) in assay [2] was found to be 19.5%. Also, the parasite growth, % of control (lower = inhibition) in assay [3] was found to be 15.4%. This compound also displayed a growth, % of control in assay [4] of 3.19%.
As for `O=C(Nc1nnc(-c2ccco2)o1)c1cc(-c2ccccc2)nc2ccccc12`, in assay [1], the parasite growth, % of DMSO control is 51.6%. In assay [2], the parasite growth remaining, % of DMSO control (lower = more inhibition) was 94.4%. Also, the parasite growth, % of control (lower = inhibition) in assay [3] worked out at 42.6%. This compound also registered a growth, % of control in assay [4] of 18.7%.
As to `CC(=O)C1=C(O)C=C2Oc3c(C(C)=O)c(O)c(C)c(O)c3C2(C)C1=O` (configuration not stated), in assay [1], the parasite growth, % of DMSO control turned out to be 82.6%. The parasite growth remaining, % of DMSO control (lower = more inhibition) in assay [2] came out at 97.8%. In addition, in assay [3], the parasite growth, % of control (lower = inhibition) was found to be 81%. This compound also yielded a growth, % of control in assay [4] of 99%.
For the compound `N=c1ccn2c(n1)O[C@H]1[C@@H](O)[C@@H](CO)O[C@H]12`, in assay [1], the parasite growth, % of DMSO control worked out at 82.9%. Besides, in assay [2], the parasite growth remaining, % of DMSO control (lower = more inhibition) stood at 119%. The parasite growth, % of control (lower = inhibition) in assay [3] is 83.2%. Besides, the growth, % of control in assay [4] was 73.8%.
On the same counts, the results for `Oc1ccc(-c2ccc(-c3cc(Nc4cccc(CNC5CC5)c4)n[nH]3)cc2)c(O)c1` are 9.07%, 13.4%, 20% and 3.25%.
For `C=C1C(=O)O[C@H]2[C@@H]1CCC(C)=CCC[C@@]1(C)O[C@@H]21` the same measures were 39.5%, 75.8%, 37.7% and 31.2%.
On the same counts, the results for `O=c1ccn([C@@H]2O[C@H](CO)[C@H](O)[C@@H]2F)c(=O)[nH]1` are 187%, 100%, 107% and 645%.
With `C[C@@]12C[C@@]3(O)O[C@@H](O1)[C@]1(COC(=O)c4ccccc4)[C@@H]3C[C@@]12O[C@@H]1O[C@H](CO)[C@@H](O)[C@H](O)[C@@H]1O`, in assay [1], the parasite growth, % of DMSO control was 90.9%. The parasite growth remaining, % of DMSO control (lower = more inhibition) in assay [2] came to 96.7%. In assay [4], this compound yielded a growth, % of control of 109%.
Compound `Nc1ccc(C(=O)Nc2cccc(-c3nc(N4CCOCC4)c4oc5ncccc5c4n3)c2)cn1` showed a parasite growth, % of DMSO control in assay [1] of 6.14%. The parasite growth remaining, % of DMSO control (lower = more inhibition) in assay [2] was found to be 6.97%. In assay [4], this compound came in with a growth, % of control of 2.51%.
In turn, `FC(F)(F)c1ccc(Nc2nc3ccc(Oc4ccnc(-c5ncc(C(F)(F)F)[nH]5)c4)cc3[nH]2)cc1` had a parasite growth, % of DMSO control in assay [1] of 6.13%. In assay [2], the parasite growth remaining, % of DMSO control (lower = more inhibition) stood at 48.6%. Also, the parasite growth, % of control (lower = inhibition) in assay [3] was determined as 15.3%. In assay [4], this compound displayed a growth, % of control of 7.1%.
In assay [1], `COC(=O)C=CC(=O)OC` displayed a parasite growth, % of DMSO control of 76.2%. For the same compound, the parasite growth remaining, % of DMSO control (lower = more inhibition) in assay [2] was determined as 97.5%. The same compound returned a growth, % of control in assay [4] of 96.5%.
The compound `COC1=C2C[C@@H](C)C[C@H](OC)[C@@H](O)[C@@H](C)C=C(C)[C@H](OC(N)=O)[C@@H](OC)C=CC=C(C)C(=O)NC(=CC1=O)C2=O` had a parasite growth, % of DMSO control in assay [1] of 5.43%. Moreover, the parasite growth remaining, % of DMSO control (lower = more inhibition) in assay [2] came to 5.64%. This compound also displayed a growth, % of control in assay [4] of 3.98%.
The compound `N#Cc1c(C2CCNCC2)cc(-c2c(O)cccc2OCC2CC2)nc1N` showed a parasite growth, % of DMSO control in assay [1] of 12%. Also, the parasite growth remaining, % of DMSO control (lower = more inhibition) in assay [2] stood at 12.3%. The growth, % of control in assay [4] was 5.66%.
Regarding `CC[C@@]1([C@@H]2O[C@@H]([C@H]3O[C@@](O)(CO)[C@H](C)C[C@H]3C)C[C@H]2C)CC[C@H]([C@]2(C)CC[C@]3(C[C@H](O)[C@@H](C)[C@@H]([C@@H](C)[C@@H](OC)[C@H](C)C(=O)O)O3)O2)O1`, the parasite growth, % of DMSO control in assay [1] stood at 5.35% [at 9.64 µM]. For the same compound, in assay [2], the parasite growth remaining, % of DMSO control (lower = more inhibition) was determined as 5.25% [at 9.64 µM]. In assay [3], the parasite growth, % of control (lower = inhibition) turned out to be 9.17% [at 9.64 µM]. In assay [4], this compound registered a growth, % of control of 3.89% [at 9.64 µM].
